The record followed here is PMC7862700, “An all-to-all approach to the identification of sequence-specific readers for epigenetic DNA modifications on cytosine”.

Experiment in all cases: DAPPL (digital affinity profiling via proximity ligation, sequencing); 10 mM Tris-HCl pH 7.5, 50 mM NaCl, 1 mM DTT, 4% glycerol, room temperature, 30 min; GST-TFs on glutathione beads, 16-mer random dsDNA library, 0.1% formaldehyde crosslink after washing; high values mean tight binding
Holding throughout (settings): protein: recombinant; tags: N-terminal GST; dsDNA, one strand shown

Assay [1] addresses T1, FLI1 (Homo sapiens, UniProt Q01543 1-452).
T1 sequence: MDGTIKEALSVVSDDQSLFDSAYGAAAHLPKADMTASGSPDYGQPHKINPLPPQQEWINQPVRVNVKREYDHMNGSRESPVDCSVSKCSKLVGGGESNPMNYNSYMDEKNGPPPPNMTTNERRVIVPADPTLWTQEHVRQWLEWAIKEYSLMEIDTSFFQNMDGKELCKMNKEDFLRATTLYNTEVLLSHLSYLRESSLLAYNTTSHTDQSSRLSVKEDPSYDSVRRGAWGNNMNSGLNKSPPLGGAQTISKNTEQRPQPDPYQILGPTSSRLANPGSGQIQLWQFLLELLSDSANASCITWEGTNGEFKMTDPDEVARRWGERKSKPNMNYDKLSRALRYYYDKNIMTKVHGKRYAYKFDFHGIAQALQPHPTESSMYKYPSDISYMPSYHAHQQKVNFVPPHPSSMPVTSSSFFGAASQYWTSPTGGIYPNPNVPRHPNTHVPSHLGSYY
An outline of the steps: (§1)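 GST fusions of human transcription factors were expressed in yeast and captured with glutathione beads. Once given DNA barcodes and pooled alongside a tag-only sample, they were incubated for 30 min at room temperature with 200 nmole of a random double-stranded 16-mer DNA library in Tris/NaCl/DTT/glycerol buffer, then washed, crosslinked (0.1% formaldehyde), proximity-ligated, PCR-amplified and sequenced on an Illumina NextSeq500. The binding signal of each hexamer is its read frequency for a factor divided by its frequency for the tag-only sample.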

In assay [2] the target is T2, ELK1 (Homo sapiens, UniProt P19419 1-428).
T2 sequence: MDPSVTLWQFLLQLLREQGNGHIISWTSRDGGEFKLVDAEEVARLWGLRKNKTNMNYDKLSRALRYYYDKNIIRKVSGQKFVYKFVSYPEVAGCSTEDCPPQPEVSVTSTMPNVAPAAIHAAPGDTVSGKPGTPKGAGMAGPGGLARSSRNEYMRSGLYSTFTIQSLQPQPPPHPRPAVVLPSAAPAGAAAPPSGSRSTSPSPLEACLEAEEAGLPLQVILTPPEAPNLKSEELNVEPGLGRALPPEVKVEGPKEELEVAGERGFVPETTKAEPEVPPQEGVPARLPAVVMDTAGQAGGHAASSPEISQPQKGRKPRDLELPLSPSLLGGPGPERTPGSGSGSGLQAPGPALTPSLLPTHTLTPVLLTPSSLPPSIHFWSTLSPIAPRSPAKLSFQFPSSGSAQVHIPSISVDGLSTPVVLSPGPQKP
Put shortly: as §1

Assay [3] deals with T3, GABPA (Homo sapiens, UniProt Q06546 1-454).
T3 sequence: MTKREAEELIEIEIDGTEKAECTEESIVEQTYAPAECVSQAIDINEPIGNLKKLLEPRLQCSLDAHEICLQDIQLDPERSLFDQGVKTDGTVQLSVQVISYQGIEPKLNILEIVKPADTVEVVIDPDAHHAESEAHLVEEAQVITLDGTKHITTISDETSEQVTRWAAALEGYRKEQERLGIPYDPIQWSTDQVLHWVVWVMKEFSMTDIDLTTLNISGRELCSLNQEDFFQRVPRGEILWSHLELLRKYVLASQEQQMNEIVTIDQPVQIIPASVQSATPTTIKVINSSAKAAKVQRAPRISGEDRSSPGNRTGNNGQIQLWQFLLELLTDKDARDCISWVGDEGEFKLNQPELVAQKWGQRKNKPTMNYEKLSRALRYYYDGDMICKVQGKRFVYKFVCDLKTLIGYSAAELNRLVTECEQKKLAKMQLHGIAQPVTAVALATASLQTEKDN
An outline of the steps:
as §1

Assay [4] deals with T4, ERG (Homo sapiens, UniProt P11308 1-479).
T4 sequence: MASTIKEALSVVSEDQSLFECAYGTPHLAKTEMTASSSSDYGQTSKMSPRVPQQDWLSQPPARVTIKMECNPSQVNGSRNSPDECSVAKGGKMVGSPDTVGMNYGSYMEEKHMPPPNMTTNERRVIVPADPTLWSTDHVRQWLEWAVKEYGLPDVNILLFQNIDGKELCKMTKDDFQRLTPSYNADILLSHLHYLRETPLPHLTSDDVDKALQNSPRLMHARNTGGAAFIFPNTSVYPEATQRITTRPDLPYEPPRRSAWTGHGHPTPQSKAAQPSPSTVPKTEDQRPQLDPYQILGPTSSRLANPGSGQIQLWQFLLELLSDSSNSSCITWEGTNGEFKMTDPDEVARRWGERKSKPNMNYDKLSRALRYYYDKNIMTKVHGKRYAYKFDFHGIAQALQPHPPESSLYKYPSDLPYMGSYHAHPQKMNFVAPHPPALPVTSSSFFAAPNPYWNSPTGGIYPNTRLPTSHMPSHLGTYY
Put shortly:
as §1

The target in assay [5] is ELF1 (Homo sapiens, UniProt P32519 1-619). An outline of the steps:
as §1

The target of assay [6] is T5, EHF (Homo sapiens, UniProt Q9NZC4 1-300).
T5 sequence: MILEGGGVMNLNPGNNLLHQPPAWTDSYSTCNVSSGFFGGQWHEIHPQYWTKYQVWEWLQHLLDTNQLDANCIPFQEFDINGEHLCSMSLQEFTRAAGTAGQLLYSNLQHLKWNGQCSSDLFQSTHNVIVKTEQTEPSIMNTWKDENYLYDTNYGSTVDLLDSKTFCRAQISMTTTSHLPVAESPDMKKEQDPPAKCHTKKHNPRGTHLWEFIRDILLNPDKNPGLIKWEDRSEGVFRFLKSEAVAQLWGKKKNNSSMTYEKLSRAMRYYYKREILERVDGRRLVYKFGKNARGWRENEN
An outline of the steps:
as §1

The target of assay [7] is SPI1 (Homo sapiens, UniProt P17947 1-270). An outline of the steps:
as §1

For assay [8], the target named is SPIB (Homo sapiens, UniProt Q01892 1-262). An outline of the steps:
as §1

In assay [9] the target is T6, ELK3 (Homo sapiens, UniProt P41970 1-407).
T6 sequence: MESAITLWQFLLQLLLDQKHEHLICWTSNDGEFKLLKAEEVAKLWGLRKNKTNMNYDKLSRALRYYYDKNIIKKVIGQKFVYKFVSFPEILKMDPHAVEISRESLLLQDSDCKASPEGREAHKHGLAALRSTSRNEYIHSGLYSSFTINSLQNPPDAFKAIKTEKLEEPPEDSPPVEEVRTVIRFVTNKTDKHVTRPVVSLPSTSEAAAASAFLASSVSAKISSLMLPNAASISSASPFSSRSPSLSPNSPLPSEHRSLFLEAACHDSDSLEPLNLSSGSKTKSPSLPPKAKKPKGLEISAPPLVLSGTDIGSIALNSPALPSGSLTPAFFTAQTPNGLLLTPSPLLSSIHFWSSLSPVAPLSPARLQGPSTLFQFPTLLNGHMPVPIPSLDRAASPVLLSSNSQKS
Put shortly: as §1

The target in assay [10] is T7, FEV (Homo sapiens, UniProt Q99581 1-238).
T7 sequence: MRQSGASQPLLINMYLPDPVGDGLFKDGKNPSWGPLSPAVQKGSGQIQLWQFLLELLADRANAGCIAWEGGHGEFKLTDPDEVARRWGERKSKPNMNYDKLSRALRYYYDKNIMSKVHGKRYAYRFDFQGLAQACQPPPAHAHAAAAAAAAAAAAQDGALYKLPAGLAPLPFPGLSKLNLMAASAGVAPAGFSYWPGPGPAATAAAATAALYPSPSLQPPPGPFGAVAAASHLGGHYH
Put shortly:
as §1

In assay [11] the target is ETV5 (Homo sapiens, UniProt P41161 1-510). Put shortly: as §1
Assay [12] addresses T8, SPIC (Homo sapiens, UniProt Q8N5J4 1-248).
T8 sequence: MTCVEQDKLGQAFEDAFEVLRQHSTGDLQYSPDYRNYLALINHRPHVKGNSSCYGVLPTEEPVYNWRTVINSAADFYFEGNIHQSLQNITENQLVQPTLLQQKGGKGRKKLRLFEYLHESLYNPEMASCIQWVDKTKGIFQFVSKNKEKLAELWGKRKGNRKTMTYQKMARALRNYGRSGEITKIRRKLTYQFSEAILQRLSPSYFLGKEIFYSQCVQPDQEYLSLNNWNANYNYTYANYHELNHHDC
An outline of the steps: as §1

Assay [13] deals with ELF4 (Homo sapiens, UniProt Q99607 1-663). An outline of the steps: as §1
Assay [14] deals with T9, ELK4 (Homo sapiens, UniProt P28324-2 1-405).
T9 sequence: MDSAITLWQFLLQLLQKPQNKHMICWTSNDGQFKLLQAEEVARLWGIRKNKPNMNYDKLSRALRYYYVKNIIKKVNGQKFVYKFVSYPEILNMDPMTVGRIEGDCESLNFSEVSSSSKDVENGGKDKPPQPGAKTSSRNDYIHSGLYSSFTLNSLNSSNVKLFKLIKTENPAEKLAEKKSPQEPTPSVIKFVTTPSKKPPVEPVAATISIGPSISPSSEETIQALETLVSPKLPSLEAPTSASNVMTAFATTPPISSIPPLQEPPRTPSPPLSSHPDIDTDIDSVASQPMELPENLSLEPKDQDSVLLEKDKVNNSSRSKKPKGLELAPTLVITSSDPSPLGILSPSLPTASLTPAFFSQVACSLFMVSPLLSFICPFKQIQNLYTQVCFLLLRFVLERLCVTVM
An outline of the steps:
as §1

The target in assay [15] is T10, ETV2 (Homo sapiens, UniProt O00321 1-342).
T10 sequence: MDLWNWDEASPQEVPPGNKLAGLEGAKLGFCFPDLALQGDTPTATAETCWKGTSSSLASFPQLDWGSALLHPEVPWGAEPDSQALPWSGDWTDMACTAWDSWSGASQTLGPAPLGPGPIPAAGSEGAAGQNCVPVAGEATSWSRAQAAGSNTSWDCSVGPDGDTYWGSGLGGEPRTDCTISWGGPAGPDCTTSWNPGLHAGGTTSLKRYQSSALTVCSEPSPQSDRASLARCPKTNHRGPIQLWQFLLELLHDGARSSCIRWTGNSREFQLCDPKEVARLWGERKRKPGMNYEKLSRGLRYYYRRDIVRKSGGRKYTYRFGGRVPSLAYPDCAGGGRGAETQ
An outline of the steps: as §1

The target of assay [16] is T11, ELF3 (Homo sapiens, UniProt P78545 1-371).
T11 sequence: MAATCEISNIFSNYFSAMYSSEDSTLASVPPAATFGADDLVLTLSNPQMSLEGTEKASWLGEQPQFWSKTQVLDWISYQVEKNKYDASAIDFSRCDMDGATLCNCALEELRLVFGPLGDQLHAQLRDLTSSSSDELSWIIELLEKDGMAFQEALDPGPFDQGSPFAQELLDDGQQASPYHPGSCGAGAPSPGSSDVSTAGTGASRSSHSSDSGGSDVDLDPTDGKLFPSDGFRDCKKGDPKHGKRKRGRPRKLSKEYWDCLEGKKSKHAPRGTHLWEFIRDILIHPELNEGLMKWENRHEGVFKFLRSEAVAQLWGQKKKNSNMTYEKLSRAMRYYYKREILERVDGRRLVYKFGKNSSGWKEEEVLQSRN
An outline of the steps: as §1

Assay [17] addresses ETV1 (Homo sapiens, UniProt P50549 1-477). Put shortly:
as §1

ELF1, sequence (P32519 whole entry): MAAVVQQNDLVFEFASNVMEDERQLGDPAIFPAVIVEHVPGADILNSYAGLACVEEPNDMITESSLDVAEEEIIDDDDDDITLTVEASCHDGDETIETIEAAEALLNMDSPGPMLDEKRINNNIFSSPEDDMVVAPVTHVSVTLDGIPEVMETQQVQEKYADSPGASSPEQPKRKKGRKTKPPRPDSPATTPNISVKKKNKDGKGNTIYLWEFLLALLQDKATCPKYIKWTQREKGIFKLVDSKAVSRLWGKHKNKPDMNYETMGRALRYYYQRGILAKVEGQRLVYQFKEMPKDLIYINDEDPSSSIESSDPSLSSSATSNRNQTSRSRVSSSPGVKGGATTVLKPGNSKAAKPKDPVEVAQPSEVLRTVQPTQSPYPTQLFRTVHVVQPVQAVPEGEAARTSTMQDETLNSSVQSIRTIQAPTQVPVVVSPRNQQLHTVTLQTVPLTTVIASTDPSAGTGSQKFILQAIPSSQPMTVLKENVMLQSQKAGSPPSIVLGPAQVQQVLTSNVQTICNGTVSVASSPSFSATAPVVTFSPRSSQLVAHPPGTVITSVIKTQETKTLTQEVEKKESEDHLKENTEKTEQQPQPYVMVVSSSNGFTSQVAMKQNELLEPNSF
SPIB, sequence (Q01892 whole entry): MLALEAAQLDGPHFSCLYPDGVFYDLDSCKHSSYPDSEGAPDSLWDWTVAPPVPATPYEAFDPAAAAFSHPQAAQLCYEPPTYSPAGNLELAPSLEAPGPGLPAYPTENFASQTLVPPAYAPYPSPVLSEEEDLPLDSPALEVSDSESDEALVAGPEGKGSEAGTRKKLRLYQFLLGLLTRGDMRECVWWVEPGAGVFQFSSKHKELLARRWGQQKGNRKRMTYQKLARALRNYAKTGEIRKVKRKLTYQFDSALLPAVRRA
ETV1, sequence (P50549 whole entry): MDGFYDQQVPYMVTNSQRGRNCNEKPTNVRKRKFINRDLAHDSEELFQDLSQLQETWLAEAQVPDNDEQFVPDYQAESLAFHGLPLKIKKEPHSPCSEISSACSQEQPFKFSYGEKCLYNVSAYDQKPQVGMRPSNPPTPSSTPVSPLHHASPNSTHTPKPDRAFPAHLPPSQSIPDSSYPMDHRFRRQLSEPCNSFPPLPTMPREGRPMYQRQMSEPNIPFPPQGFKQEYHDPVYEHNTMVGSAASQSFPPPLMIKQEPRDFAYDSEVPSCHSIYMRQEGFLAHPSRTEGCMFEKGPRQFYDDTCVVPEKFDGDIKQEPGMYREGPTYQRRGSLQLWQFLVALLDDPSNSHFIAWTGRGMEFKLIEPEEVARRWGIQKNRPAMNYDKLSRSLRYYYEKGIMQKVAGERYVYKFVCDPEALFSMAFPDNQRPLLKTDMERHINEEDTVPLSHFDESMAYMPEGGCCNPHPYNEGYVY
ELF4, sequence (Q99607 whole entry): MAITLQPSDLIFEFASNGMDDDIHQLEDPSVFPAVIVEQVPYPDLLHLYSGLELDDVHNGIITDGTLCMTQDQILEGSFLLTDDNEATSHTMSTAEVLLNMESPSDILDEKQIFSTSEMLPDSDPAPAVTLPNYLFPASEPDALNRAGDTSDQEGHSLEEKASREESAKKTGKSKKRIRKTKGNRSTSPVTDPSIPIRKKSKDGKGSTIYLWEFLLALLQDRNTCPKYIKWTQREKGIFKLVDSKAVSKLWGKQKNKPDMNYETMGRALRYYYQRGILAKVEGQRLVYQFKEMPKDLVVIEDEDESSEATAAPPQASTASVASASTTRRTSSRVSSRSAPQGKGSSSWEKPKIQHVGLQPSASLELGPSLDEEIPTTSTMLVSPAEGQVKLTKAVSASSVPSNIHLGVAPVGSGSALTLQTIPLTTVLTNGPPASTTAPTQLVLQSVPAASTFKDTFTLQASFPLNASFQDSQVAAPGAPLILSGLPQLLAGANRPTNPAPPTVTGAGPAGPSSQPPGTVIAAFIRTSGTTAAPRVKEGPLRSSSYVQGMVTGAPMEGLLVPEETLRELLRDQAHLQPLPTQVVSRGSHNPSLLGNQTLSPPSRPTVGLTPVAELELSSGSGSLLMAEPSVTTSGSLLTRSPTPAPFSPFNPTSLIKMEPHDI
ETV5, sequence (P41161 whole entry): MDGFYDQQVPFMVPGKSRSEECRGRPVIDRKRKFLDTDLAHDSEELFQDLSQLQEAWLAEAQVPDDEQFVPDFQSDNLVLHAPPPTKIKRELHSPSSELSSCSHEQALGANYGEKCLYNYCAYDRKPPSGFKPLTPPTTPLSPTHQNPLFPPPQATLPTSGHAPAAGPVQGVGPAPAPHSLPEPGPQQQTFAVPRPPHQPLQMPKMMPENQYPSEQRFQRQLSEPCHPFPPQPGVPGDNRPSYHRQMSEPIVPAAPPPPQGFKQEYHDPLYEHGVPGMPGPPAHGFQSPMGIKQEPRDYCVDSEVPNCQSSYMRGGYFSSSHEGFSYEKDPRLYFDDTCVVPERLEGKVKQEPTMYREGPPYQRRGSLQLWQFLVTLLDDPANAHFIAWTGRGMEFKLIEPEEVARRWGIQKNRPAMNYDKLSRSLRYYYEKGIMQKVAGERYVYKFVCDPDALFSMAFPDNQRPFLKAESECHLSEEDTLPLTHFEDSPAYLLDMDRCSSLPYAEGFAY

Take GGTTTG: the binding signal in assay [1] was 1.18 fold enrichment (6-mer frequency, TF over GST control); in assay [2] it was 1.15 fold enrichment (6-mer frequency, TF over GST control); in assay [3], 1.24 fold enrichment (6-mer frequency, TF over GST control); in assay [4], 1.13 fold enrichment (6-mer frequency, TF over GST control); in assay [5], 1.19 fold enrichment (6-mer frequency, TF over GST control); in [6], 1.22 fold enrichment (6-mer frequency, TF over GST control). Further, the binding signal in assay [7] is 1.06 fold enrichment (6-mer frequency, TF over GST control); in [8] it was 1.01 fold enrichment (6-mer frequency, TF over GST control); in [9] it was 1.2 fold enrichment (6-mer frequency, TF over GST control); in assay [10], 1.12 fold enrichment (6-mer frequency, TF over GST control); in [11] it was 1.02 fold enrichment (6-mer frequency, TF over GST control); in assay [12], 1.27 fold enrichment (6-mer frequency, TF over GST control). Besides, the binding signal is 1.12 fold enrichment (6-mer frequency, TF over GST control) in [13]; 1.26 fold enrichment (6-mer frequency, TF over GST control) in [14]; 1.05 fold enrichment (6-mer frequency, TF over GST control) in assay [15]; 1.09 fold enrichment (6-mer frequency, TF over GST control) in assay [16]; 1.14 fold enrichment (6-mer frequency, TF over GST control) in [17].
Turning to GGATGC, the binding signal is 1.11 fold enrichment (6-mer frequency, TF over GST control) in [1]; 1.06 fold enrichment (6-mer frequency, TF over GST control) in assay [2]; 1.1 fold enrichment (6-mer frequency, TF over GST control) in assay [3]; 1.16 fold enrichment (6-mer frequency, TF over GST control) in assay [4]; 1 fold enrichment (6-mer frequency, TF over GST control) in assay [5]; 1.24 fold enrichment (6-mer frequency, TF over GST control) in [6]. In addition, the binding signal in [7] is 1.11 fold enrichment (6-mer frequency, TF over GST control); in assay [8], 1.28 fold enrichment (6-mer frequency, TF over GST control); in assay [9] it was 1.23 fold enrichment (6-mer frequency, TF over GST control); in [10] it was 1.29 fold enrichment (6-mer frequency, TF over GST control); in assay [11], 1.27 fold enrichment (6-mer frequency, TF over GST control); in assay [12] it was 1.2 fold enrichment (6-mer frequency, TF over GST control). In addition, the binding signal was 1.09 fold enrichment (6-mer frequency, TF over GST control) in assay [13]; 1.13 fold enrichment (6-mer frequency, TF over GST control) in [14]; 1.06 fold enrichment (6-mer frequency, TF over GST control) in [15]; 1.13 fold enrichment (6-mer frequency, TF over GST control) in assay [16]; 1.2 fold enrichment (6-mer frequency, TF over GST control) in assay [17].
